From the supplement of paper PMC10849652
Of roughly 8,800 targets only a part is listed; those with a hit were picked by preference. About 0.5% of all pairs of compound and target were hits.

Assays:
Experiment in all cases: log2 fold change, soluble protein after heating vs DMSO (PISA); higher = thermal stabilisation; K562 lysate, 10 uM; active = over 0.2 and 3.5 SD of the protein, either way, in both replicates (recomputed)
[1] = compound: NCC(=O)Nc1ccc(-n2nc(C(F)(F)F)cc2-c2ccc3c(ccc4ccccc43)c2)cc1
In short: (§1)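 K562 pellets were dounce-homogenised in PBS pH 7.4 with 1 mM MgCl2, and the crude extract at 1 mg/mL protein was treated with 10 μM compound for 30 min. Aliquots were heated for 3 min across 48°C-58°C, pooled, and brought to 0.5% NP-40 at 4°C; soluble protein was the supernatant after 21,000xg for 90 min. Soluble protein was quantified by TMTpro 16plex LC-MS/MS with channel sums equalised, and reported as log2 fold change in thermal stability against DMSO controls, with values from duplicates.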

[2] = compound: O=C(CCCCCCC(=O)Nc1ccccc1)NO [vorinostat]
In short: as §1

[3] = compound: O=C(O)c1ccc2c(c1)nc(Nc1cccc(Cl)c1)c1ccncc12 [silmitasertib]
In short: as §1

[4] = compound: O=C1NC(=O)C(c2cnc3ccccn23)=C1c1cn2c3c(cc(F)cc13)CN(C(=O)N1CCCCC1)CC2
In short: as §1

[5] = compound: c1cn2cc(-c3ccc4cn[nH]c4c3)nc(Nc3ccc(N4CCOCC4)cc3)c2n1 [entospletinib]
In short: as §1

Measured: log2 fold change

CDK5RAP3 isoform 4 (UniProt Q96JB5)
inactive: [1] 0.046 | [2] 0.026 | [3] 0.068 | [4] 0 | [5] 0.012

CDC45 isoform 3 (UniProt O75419)
inactive: [1] -0.021 | [3] 0.012 | [4] 0.015 | [5] 0.03
active: [2] -0.487

BCAR1 isoform 6 (UniProt P56945)
UniProt P56945, sequence (P56945 whole entry, looked up): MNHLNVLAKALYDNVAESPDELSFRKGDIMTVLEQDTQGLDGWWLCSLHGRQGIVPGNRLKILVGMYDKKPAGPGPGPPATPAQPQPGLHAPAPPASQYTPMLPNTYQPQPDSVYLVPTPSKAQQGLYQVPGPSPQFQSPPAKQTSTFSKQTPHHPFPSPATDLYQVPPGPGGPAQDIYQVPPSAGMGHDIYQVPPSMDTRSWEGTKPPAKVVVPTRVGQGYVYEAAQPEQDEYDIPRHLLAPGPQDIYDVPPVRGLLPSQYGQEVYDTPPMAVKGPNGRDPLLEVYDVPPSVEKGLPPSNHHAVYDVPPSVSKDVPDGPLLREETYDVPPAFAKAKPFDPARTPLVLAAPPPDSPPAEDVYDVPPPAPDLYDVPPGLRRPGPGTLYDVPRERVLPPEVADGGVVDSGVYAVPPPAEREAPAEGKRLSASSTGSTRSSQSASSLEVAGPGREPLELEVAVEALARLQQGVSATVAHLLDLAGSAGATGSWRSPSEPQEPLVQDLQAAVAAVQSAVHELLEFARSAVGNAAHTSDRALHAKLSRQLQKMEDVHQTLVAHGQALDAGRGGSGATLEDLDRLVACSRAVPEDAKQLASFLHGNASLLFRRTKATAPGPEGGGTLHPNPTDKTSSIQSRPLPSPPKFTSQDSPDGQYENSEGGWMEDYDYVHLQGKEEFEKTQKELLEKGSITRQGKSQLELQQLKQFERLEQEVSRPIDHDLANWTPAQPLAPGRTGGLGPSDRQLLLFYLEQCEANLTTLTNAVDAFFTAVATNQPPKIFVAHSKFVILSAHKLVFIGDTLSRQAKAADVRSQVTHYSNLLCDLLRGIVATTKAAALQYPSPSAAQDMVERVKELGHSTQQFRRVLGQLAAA
inactive: [1] 0.056 | [2] -0.032 | [3] 0.002 | [4] -0.004 | [5] -0.083

CHAF1A (UniProt Q13111)
UniProt Q13111, sequence (Q13111 whole entry, looked up): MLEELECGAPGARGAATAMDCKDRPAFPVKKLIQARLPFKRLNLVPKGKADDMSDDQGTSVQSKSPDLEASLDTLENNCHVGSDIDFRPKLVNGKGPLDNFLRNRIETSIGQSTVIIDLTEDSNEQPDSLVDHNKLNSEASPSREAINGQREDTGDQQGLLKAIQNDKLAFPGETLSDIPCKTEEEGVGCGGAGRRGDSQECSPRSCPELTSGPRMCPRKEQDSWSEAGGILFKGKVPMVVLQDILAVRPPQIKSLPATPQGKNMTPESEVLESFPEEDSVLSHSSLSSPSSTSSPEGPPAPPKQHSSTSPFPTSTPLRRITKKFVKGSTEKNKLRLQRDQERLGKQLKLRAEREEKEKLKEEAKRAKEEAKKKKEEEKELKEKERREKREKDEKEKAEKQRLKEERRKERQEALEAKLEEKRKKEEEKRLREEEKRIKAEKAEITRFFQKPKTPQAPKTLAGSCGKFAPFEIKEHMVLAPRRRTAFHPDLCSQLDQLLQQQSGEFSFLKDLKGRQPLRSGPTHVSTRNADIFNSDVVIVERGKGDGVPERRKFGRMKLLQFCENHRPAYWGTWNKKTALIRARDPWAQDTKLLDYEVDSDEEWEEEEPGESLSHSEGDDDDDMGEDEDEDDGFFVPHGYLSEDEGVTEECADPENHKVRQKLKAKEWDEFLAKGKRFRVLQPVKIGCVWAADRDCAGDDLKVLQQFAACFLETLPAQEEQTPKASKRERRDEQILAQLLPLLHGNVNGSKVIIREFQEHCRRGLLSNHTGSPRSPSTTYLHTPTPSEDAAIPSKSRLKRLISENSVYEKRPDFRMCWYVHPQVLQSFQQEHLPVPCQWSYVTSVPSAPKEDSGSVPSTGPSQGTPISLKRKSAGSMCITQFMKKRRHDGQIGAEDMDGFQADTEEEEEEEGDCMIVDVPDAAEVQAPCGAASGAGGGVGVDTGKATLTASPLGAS
active: [2] -0.402
inactive: [1] 0.004 | [3] -0.004 | [4] 0.004 | [5] -0.082

CAD (UniProt P27708)
inactive: [1] 0.012 | [2] -0.067 | [3] 0.026 | [4] 0.008 | [5] 0

ATR (UniProt Q13535)
UniProt Q13535, sequence (Q13535 whole entry, looked up): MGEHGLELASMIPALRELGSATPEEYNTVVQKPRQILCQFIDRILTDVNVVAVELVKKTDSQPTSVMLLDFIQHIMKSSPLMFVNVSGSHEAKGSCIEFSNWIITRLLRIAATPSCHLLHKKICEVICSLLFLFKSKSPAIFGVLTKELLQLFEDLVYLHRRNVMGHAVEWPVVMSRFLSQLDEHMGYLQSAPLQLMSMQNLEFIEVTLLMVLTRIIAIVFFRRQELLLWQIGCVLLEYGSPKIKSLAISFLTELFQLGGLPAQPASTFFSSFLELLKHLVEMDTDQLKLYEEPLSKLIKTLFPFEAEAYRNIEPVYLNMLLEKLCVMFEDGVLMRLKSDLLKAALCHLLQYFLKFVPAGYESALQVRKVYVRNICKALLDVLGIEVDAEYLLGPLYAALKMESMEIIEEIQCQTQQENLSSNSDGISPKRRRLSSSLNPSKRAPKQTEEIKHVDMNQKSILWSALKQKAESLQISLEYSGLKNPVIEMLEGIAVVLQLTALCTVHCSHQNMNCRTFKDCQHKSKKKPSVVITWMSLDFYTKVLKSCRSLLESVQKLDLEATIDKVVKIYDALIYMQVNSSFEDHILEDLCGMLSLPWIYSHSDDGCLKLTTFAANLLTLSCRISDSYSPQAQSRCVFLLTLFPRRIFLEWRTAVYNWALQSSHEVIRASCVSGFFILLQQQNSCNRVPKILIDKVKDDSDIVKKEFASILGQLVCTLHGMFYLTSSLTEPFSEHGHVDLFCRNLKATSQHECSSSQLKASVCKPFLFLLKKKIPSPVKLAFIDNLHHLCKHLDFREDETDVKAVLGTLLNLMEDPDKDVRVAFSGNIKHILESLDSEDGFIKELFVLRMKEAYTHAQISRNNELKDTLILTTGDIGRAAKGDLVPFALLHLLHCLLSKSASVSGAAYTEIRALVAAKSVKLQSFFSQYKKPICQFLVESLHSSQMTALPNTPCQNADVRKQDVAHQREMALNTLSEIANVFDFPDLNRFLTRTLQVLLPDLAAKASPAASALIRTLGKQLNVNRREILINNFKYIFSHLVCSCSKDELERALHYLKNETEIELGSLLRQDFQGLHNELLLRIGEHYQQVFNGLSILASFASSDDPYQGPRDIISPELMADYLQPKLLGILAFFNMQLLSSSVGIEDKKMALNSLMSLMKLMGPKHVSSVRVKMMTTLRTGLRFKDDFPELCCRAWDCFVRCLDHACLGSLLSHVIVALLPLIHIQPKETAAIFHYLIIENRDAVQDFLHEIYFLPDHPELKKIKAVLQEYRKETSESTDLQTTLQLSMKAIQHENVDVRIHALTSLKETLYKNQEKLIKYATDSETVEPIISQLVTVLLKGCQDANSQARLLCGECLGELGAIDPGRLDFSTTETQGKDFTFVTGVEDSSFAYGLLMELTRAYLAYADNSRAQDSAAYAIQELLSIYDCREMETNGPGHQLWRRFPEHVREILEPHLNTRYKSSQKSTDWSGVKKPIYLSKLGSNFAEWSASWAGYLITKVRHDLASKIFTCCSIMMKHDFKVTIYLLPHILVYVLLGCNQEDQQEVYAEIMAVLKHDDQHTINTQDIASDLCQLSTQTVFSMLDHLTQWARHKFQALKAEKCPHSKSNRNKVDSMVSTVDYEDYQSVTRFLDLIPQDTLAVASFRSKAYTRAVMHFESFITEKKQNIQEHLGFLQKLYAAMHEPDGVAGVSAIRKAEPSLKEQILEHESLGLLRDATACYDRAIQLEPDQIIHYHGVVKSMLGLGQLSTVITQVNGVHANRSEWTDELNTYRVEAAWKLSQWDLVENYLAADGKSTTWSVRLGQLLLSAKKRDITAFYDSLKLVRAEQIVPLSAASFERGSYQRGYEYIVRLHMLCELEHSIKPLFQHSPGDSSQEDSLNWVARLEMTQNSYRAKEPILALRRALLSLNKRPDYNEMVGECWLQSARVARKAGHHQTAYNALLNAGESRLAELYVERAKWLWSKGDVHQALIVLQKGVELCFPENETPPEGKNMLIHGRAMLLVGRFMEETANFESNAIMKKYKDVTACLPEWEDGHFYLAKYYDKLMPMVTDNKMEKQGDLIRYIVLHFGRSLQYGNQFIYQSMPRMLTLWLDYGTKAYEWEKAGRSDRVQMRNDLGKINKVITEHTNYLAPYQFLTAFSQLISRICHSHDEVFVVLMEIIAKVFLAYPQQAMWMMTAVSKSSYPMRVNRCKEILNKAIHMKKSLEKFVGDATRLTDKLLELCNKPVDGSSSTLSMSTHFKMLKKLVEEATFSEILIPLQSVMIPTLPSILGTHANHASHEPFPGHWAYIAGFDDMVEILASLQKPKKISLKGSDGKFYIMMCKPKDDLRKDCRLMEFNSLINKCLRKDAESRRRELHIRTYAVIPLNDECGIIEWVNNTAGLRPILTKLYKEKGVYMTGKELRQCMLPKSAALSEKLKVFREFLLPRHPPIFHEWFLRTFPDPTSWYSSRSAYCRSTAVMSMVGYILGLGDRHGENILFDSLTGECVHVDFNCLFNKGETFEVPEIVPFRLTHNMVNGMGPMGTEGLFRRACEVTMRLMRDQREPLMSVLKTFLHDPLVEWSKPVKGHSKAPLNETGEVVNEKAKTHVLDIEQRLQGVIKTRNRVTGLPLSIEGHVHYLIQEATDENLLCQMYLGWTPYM
inactive: [1] 0.044 | [2] -0.131 | [4] -0.01 | [5] 0.046
active: [3] 0.509

CANX isoform 2 (UniProt P27824)
inactive: [1] 0.018 | [2] 0.131 | [3] -0.004 | [4] -0.015 | [5] -0.004

CELF2 isoform 3 (UniProt O95319)
UniProt O95319, sequence (O95319 whole entry, looked up): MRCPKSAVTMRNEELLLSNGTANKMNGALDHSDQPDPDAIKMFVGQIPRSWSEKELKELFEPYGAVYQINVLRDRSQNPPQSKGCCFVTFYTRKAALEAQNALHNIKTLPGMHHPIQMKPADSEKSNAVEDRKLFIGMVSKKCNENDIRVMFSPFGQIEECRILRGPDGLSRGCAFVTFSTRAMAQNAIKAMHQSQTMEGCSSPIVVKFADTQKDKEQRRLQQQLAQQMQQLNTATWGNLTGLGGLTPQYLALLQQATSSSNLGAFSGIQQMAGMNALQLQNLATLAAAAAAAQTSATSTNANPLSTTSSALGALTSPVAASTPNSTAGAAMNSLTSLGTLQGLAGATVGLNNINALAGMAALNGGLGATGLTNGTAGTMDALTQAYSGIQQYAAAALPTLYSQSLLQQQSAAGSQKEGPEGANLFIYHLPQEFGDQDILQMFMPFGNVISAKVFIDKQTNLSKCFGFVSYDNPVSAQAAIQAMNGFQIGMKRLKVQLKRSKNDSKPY
inactive: [1] 0.036 | [2] -0.028 | [3] -0.012 | [4] -0.041 | [5] 0.033

CDC25C (UniProt P30307)
active: [2] -0.271
inactive: [1] -0.019 | [3] 0.009 | [4] 0.026 | [5] -0.01
